# Only some compounds are listed: those with a hit (about 9.4% of all), similar ones and a draw of the others.
# ALDH1A1 inh: qHTS Assay for Inhibitors of Aldehyde Dehydrogenase 1 (ALDH1A1); Aldehyde dehydrogenase 1A1 (Homo sapiens), P00352; Potency, µM (doses to about 75.3 µM), without a hit: at the top dose activity, negative = inhibition, hits mostly inhibitors; 220,000 compounds, 7.3% hits; Purified ALDH1A1, NADH fluorescence, propionaldehyde substrate; active = well fitted inhibition curve with a large enough effect, not every such curve was filed as active; inconclusive = small, poorly fitted or top-dose-only effect, or another doubt; inactive = no such curve, though single readings can be large or run the other way;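 note: potency is the fitted concentration of half-maximal effect; plate controls were no enzyme wells and a reference inhibitor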
# Target sequence (P00352 whole entry, looked up): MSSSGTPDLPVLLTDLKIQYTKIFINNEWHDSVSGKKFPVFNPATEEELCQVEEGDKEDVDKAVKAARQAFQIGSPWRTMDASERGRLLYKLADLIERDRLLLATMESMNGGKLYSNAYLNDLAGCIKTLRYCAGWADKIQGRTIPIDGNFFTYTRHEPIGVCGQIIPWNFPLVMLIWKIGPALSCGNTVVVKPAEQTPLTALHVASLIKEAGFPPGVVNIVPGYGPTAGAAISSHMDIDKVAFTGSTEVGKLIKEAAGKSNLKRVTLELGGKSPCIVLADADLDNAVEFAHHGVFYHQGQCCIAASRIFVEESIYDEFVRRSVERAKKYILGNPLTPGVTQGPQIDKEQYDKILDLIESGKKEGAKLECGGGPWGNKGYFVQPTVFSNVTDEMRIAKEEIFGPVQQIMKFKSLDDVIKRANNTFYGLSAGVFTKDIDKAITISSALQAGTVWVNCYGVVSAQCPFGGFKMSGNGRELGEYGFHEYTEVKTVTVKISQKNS
# HTT cytoprotect: qHTS Multiplex Assay to Identify Dual Action Probes in a Cell Model of Huntington: Cytoprotection (ATP); AID 1471, 2008; 230,000 compounds, 0.14% hits; PC12 HTT-Q103 induced, cytoprotection, ATP luminescence, 40 h; Potency, µM (doses to about 56.4 µM), inactives show cytoprotection (ATP increase), actives largely listed as activators; note: potency is the fitted concentration of half-maximal effect; % of control where 0% means no effect; nearly all actives have a fitted effect of over 45% in size
#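 ATP quantification (ATPlite) reports survival of PC12 cells in which tebufenozide, 100 nM final, switches on Htt exon 1 with 103 glutamines linked to GFP; compounds are titrated.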
# IMPase cell inh: qHTS Assay for Identifying the Cell-Membrane Permeable IMPase Inhibitors. CHO-M1 cells, IP1 accumulation, HTRF TR-FRET ratio. inhibition (IP1 accumulation), % at 46.1 µM. 120,000 tested, under 10 active; active = well fitted curve in the direction sought with a large enough effect in the signal ratio, not every such curve was filed as active; inconclusive = small, poorly fitted or top-dose-only effect, or a change in a side signal; inactive = no such curve, though single readings can be large or run the other way; the % refers to the signal ratio;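 note: cells stimulated with carbachol in lithium chloride buffer; plate controls were DMSO basal wells for no effect and reference inhibitor wells for full effect; higher means more IMPase inhibition seen as more IP1 and lower FRET ratio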
#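 Measured: the HTRF emission ratio (665/620 nm) plus the 620 nm donor channel, each fitted to the Hill equation to give AC50. Cells were CHO-M1 given compounds up to 46 uM and a 30 min carbachol stimulation at 37C.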
# HTT aggregate: qHTS Multiplex Assay to Identify Dual Action Probes in a Cell Model of Huntington: Aggregate Formation (GFP). PC12 HttQ103-GFP aggregates, Acumen cytometry, 40 h. Potency, µM (highest dose often 46.1 µM), for inactives: at the top dose activity change, negative = inhibition, hits mostly inhibitors. 220,000 compounds, 1.1% hits; note: potency is the fitted concentration of half-maximal effect; % is set by controls: 0 for no effect and ±100 for the full control effect; nearly all actives have a fitted effect of over 60% in size
#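 Aggregate formation scored by laser-scanning cytometer (488 excitation, 500–530 emission) in lysed PC12 cells expressing Q103-GFP after 100 nM tebufenozide induction; library tested in dose series, with ATPLite reagent added in the multiplex.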
# HPGD block: qHTS Assay for Inhibitors of HPGD (15-Hydroxyprostaglandin Dehydrogenase); 15-hydroxyprostaglandin dehydrogenase [NAD(+)] (Homo sapiens), P15428; purified HPGD, NADH fluorescence kinetic, PGE2 substrate; Potency, µM, for the others: at the top dose activity change, negative = inhibition, most hits filed as inhibitors; 150,000 compounds, 4.3% hits; AID 894, 2007; active = well fitted inhibition curve with a large enough effect, not every such curve was filed as active; inconclusive = small, poorly fitted or top-dose-only effect, or another doubt; inactive = no such curve, though single readings can be large or run the other way; note: potency is the fitted concentration of half-maximal effect; % is set by controls: 0 for no effect and ±100 for the full control effect
# Target sequence (P15428 whole entry, looked up): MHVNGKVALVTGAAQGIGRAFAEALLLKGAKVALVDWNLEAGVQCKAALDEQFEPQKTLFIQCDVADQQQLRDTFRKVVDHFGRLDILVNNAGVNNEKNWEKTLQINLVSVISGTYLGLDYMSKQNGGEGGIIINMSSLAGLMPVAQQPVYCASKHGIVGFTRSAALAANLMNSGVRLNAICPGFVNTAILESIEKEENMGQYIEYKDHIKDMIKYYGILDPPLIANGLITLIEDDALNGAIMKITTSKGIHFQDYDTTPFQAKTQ
#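 20 nM HPGD preincubated 15 min at room temperature with compound in 50 mM Tris-HCl pH 8, 0.01% Tween 20. Started with 1 mM NAD+ and 30 uM prostaglandin E2; NADH fluorescence (360/450 nm) read 5 times over 30-s intervals, last minus first.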
# IMPase Li inh: qHTS Assay for Identifying the Cell-Membrane Permeable IMPase Inhibitors: Potentiation with Lithium; 210,000 compounds, 0.35% hits; Potency, µM (titrated, usually from 59.4 µM), inactives show top-dose activity, negative = IMPase inhibition, actives largely listed as inhibitors; AID 1457, 2008; CHO-M1 cells, IP1 TR-FRET (IP-One), carbachol + lithium;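 note: IP1 builds up when IMPase is blocked and the TR-FRET signal falls; potency is the fitted concentration of half-maximal effect; plate controls were basal vehicle for no effect and high inhibitor control for full effect; nearly all actives have a fitted effect of over 50% in size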
#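 Test compounds were applied to CHO-M1 cells previously cultured for 16–30 h at 2000 per well. A small lithium amount accompanied them; after 30 min at 37C, IP1 was quantified by TR-FRET.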
# * marks the source's active call; other numbers are inactive results; u = inconclusive; x = no result given; [ ] = another dose, or the depositor's remark. Unless noted, calls come from the whole dose curve; as a rule, active = well fitted curve in the direction sought with a large enough effect; inconclusive = small, poorly fitted or top-dose-only effect, or another doubt; inactive = no such curve, though single readings can be large; an effect the other way counts as inactive or inconclusive.
SMILES,ALDH1A1 inh,HTT cytoprotect,IMPase cell inh,HTT aggregate,HPGD block,IMPase Li inh
Cn1nc(C(=O)Nc2sc3c(c2C#N)CCCC3)ccc1=O,2.24µM*,-60.6%,x,-3.1%,x,1.3%
CC(=O)c1ccc(N2CCN(CC(=O)Nc3ccc(N4CCOCC4)cc3)CC2)cc1,4.1%,5.9%[10 µM],x,7.7%,x,1.7%
C[C@@]12C[C@H](O)C3[C@H](CCC4=CC(=O)CC[C@]43C)[C@H]1CC[C@@H]2c1csc(-c2ccccc2)n1 (stereo partly drawn),3.2%[13.5 µM],x,x,x,-15.2%,10.5%
Cc1ccc(-c2nc(CSCC(=O)N3CCOCC3)c(C)o2)cc1,u,-7.4%,-13.7,-28.9%,-15.7%,2.4%[38.3 µM]
COc1ccc(/C=C2/N=C3CCCCCN3C2=O)cc1OC,28.2µM*,13.8%[10 µM],8.7,0.9%,-9.8%,7.5%
CCOC(=O)c1ccc(-n2c(CN3CCN(CC)CC3)nc3ccc([N+](=O)[O-])cc3c2=O)cc1,u,11.9%,x,10.1%,x,8.4%
COc1cccc(CN(C)CC(=O)Nc2sc3c(c2C#N)CCC3)c1OC,25.1µM*,16.9%[10 µM],x,u,x,14.8%
CC1=CC(C)(C)Nc2ccc(OC(=O)CN3C(=O)CCC3=O)cc21,-17.7%,-89.5%,20.4,6.31µM*,-19.9%,15.3%[38.3 µM]
C/C(CC(=O)NC(C)(C)C)=N\NC(=O)COc1ccc(C)cc1Br,14.1µM*,-21.9%,x,-4.2%,x,-7.7%
CNC1C(O)[C@@H]2OC(O[C@@H]3C(O)C(O)C(N)C[C@H]3N)C(N)C[C@H]2O[C@H]1O[C@@H]1OC(CO)C(N)C(O)C1O (stereo partly drawn),0.4%,-24.6%,x,x,-2.4%,23.7%
O=C(C1CCCCC1)N1CC(=O)N2CCc3ccccc3[C@@H]2C1,u,-60.5%,0.9[20.6 µM],37.9%,-9.1%,11.2%
CC(C)(C)Nc1oc(-c2ccccc2)nc1-c1ccccc1,-1.5%,-14.1%,x,x,-7.7%,13.7%
Cc1cc(=O)[nH]c(SCc2nnc(-c3ccccc3)o2)n1,-3.4%,-7.9%,-2.7,4.8%,-22.3%,13.6%[38.3 µM]
CCCOCC1CC(CCc2nc(=S)[nH][nH]2)C(=O)O1 (stereo not drawn),2.1%,24.3%[10 µM],x,10.7%,-24.4%,10.5%
COC(=O)CCC(=O)Nc1sc2c(c1C#N)CCCC2,11.2µM*,15.1%[10 µM],7.1,-6.9%,x,x
CCc1nnc(NC(=O)C2CCCO2)s1 (stereo not drawn),10.8%,23.7%[10 µM],x,5.4%[9.22 µM],x,9.3%
CCCCCCCCCCCCCCCC(=O)OCC(O)C1OC(=O)C(O)=C1O (stereo not drawn),-9.1%,-61.1%,x,x,-14.3%,0.4%
Cc1ccc(-c2noc(C3CCCN(S(=O)(=O)c4ccc5ccccc5c4)C3)n2)o1 (stereo not drawn),23.8µM*,17.1%,9.4,5.5%[9.22 µM],20µM*,5.6%[38.3 µM]
O=C(NC1CCS(=O)(=O)C1)C1C2CC3CC(C2)CC1C3 (stereo not drawn),4.7%,-25.8%,x,-6.9%,x,u
CCOC(=O)Cn1c(=O)oc2cc(S(=O)(=O)Nc3ccc(N(CC)CC)cc3C)ccc21,u,-22.4%,2.6,u,28.2µM*,21.6%[38.3 µM]
COc1ccc(CNC(=O)C/C(C)=N/NC(=O)COc2ccc(C)cc2Br)cc1,10µM*,-81.1%,x,10.5%,x,10.7%
CCC(=O)OCCCNc1nc(-c2ccc(Cl)cc2)nc2ccccc12,x,x,11.7,x,x,x
C#CCOCCOCCOCCNc1nc(N2CCN(C(=O)[C@H](CCC(=O)O)n3cc(C(N)CC(C)C)nn3)CC2)nc(N2CCN(C(=O)[C@H](Cc3ccc(O)cc3)n3cc(C(N)CC(C)C)nn3)CC2)n1 (stereo partly drawn),u,6.4%[10 µM],x,20.2%[9.22 µM],x,-2.2%
CCOc1cccc(/C=N/Nc2ccc(S(=O)(=O)N(CC)CC)cn2)c1O,4.2%,-65.6%[10 µM],x,1.41µM*,-5.6%,6.6%
O=c1cc(O)nc(-c2ccccc2)s1,0.794µM*,x,x,17.1%,x,-0.6%
SMILES,ALDH1A1 inh,HTT cytoprotect,IMPase cell inh,HTT aggregate,HPGD block,IMPase Li inh
COc1ccc(N2CCN(C(=O)CSc3nnc(Cn4nnc5ccccc54)n3C)CC2)cc1,14.1µM*,12.8%,-0.1,1.4%,-14.7%,20.5%[38.3 µM]
CC1CN(C(=O)C(C)Sc2nc3ccccc3s2)CC(C)O1 (stereo not drawn),u,-0.9%,-3.3,6.0%,28.2µM*,-10.3%[38.3 µM]
O=C(O)c1cccc(N2C(=O)/C(=C/c3ccc([N+](=O)[O-])cc3)C=C2c2ccccc2)c1,25.1µM*,u,x,-13.7%,x,-8.3%
CC(CCc1nc2ccccc2s1)(c1ccc(O)cc1)c1ccc(O)cc1,6.4%[13.5 µM],10.2%[10 µM],x,x,u,-2.8%
COC(=O)[C@@]1(Cc2ccc(F)cc2)[C@H]2c3cc(C(=O)N(C)C)n(Cc4ccc(Cl)c(C(F)(F)F)c4)c3C[C@H]2CN1C(=O)c1ccccc1,-0.4%,-59.8%,x,x,-15.2%,-0.1%
CC1=C(C(=O)OC2CCCC2)C(c2ccccc2C(F)(F)F)CC(=O)N1 (stereo not drawn),x,x,10.5,x,x,x
O=C(CSc1ncnc2c1nnn2Cc1ccccc1)NC1CCCC1,7.6%,x,x,u,x,2.4%
CC1(OC(=O)c2ccc(Cl)nc2)C(=O)C=c2cc(-c3ccsc3)ncc2=C1OC(=O)C1CCCC1 (stereo not drawn),7.3%[13.5 µM],-43.1%[10 µM],x,x,-7.5%,8.1%
O=C(CSCc1cnn(-c2ccccc2)c1-n1cccc1)NCc1ccccn1,9.3%,u,x,4.0%,x,16.0%
C=CCCCCCCCC(=O)OC,17.8µM*,-4.2%[10 µM],x,10.1%[9.22 µM],x,-0.7%
Cc1cc(C)c2nc3s/c(=C/c4ccc5c(c4)n(C)c(=O)n5C)c(=O)n3c2c1,17.8µM*,-20.3%[10 µM],-2.6,u,15.8µM*,-4.2%[38.3 µM]
O=C(Nc1ccccc1)[C@@]12C[C@@H]1/C(=N/O)c1ccccc1O2,-3.3%,0.2%,2.7,x,-22.1%,22.7%
O=C(CSc1nnnn1Cc1ccccc1)Nc1ccc2c(c1)OCO2,-46.9%,13.7%,9.7,-1.1%,-21.6%,42.2%[38.3 µM]
COc1cccc(NC(=O)C2C3CCC4C(CCC32)C4(Cl)Cl)c1 (stereo not drawn),7.94µM*,-17.6%[10 µM],x,3.8%,-9.5%,15.6%
Cc1ccc(O)c(-c2cc(C(=O)Nc3ccc(S(=O)(=O)N4CC(C)OC(C)C4)cc3)[nH]n2)c1 (stereo not drawn),2.9%,4.3%[10 µM],10.7,-7.4%,12.6µM*,3.0%
C=CCc1ccc(OCCCCNC(C)CC)c(OC)c1 (stereo not drawn),u,-4.8%[10 µM],x,-5.6%,1.2%,3.8%
